From PubChem
HDAC3 inh: HDAC3 deacetylase inhibitors, primary screen, biochemical, fluorescence, cell-free homogeneous. Histone deacetylase 3 (Homo sapiens), O15379. recombinant HDAC3, fluorogenic peptide/trypsin coupled. inhibition, % at 8.3 µM. hit rate 0.15% among 320,000; in the data active = inhibition above about 26%, passing the limit was not always enough; inconclusive = no clear call, values can overlap the other calls
Target sequence (O15379 whole entry, looked up): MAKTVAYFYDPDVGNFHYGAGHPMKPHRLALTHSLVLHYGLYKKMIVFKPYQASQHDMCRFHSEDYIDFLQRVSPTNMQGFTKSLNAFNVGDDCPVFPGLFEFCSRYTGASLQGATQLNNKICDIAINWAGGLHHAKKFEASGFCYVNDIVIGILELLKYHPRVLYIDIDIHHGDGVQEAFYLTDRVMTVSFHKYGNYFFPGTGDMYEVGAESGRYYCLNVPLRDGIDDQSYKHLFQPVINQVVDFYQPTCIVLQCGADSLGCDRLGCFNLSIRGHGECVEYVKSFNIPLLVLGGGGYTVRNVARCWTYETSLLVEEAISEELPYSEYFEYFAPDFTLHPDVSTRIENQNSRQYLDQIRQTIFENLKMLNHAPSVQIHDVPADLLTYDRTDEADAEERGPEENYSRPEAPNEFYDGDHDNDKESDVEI
GRK2 inh: compounds blocking aptamer binding on GRK2 – biochemical, human GRK2, bead flow cytometry, HTS, primary screen; hit rate 0.59% among 330,000; FAM-aptamer displacement from GRK2; AID 488847, 2010; Beta-adrenergic receptor kinase 1 (Homo sapiens), P25098; inhibition of aptamer binding, % at 10 µM;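 active = inhibition of aptamer binding above 40%, roughly 3 SD of noise, on plates passing a quality check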;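 also: median bead fluorescence of bound FAM aptamer so fluorescent compounds give negative values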
Rtt109 HAT inh: inhibitors of C. albicans Rtt109/Vps75 HAT, primary screen, biochemical, ThioGlo CoA-SH fluorescence, plate reader; Histone acetyltransferase RTT109 (Candida albicans (strain SC5314 / ATCC MYA-2876)), …; purified Rtt109/Vps75, 4 h; inhibition, % at 34.9 µM; hit rate 0.16% among 330,000;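 active = inhibition of at least 50% in every replicate; inconclusive = best replicate reaches 50% inhibition but some replicates fall short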
Target sequence (Q5AAJ8 whole entry, looked up): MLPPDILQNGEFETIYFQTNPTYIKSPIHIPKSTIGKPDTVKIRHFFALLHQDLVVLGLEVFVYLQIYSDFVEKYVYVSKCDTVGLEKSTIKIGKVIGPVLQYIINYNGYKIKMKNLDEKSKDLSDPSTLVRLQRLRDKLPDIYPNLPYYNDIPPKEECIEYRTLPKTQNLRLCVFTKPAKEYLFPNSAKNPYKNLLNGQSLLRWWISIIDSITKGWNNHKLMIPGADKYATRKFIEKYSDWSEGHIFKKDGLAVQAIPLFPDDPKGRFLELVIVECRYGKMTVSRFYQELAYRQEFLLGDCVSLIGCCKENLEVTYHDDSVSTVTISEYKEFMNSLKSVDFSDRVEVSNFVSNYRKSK
ALR inh: inhibitors of human ALR sulfhydryl oxidase, primary screen, biochemical, H2O2 detection, HRP-luminol luminescence, single point. FAD-linked sulfhydryl oxidase ALR (Homo sapiens), P55789. purified ALR, DTT oxidation. inhibition, % (no concentration beside the values). hit rate 3.8% among 290,000. AID 485317, 2010;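 active = mean replicate inhibition above about 79%, with every replicate also reaching it, limit read from the data; inconclusive = only one of the two criteria met; inactive = mean below limit and not every replicate reaching it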
Rce1 inh: yeast Rce1p protease inhibitors, primary screen, biochemical, fluorescence, cell-free homogeneous; yeast membranes, quenched prenylated peptide cleavage fluorescence; CAAX prenyl protease 2 (Saccharomyces cerevisiae (strain ATCC 204508 / S288c)), Q03530; hit rate 0.27% among 290,000; calls only; AID 2563, 2010;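 active = fall in fluorescence gain of 50% or more versus controls, with final raw signal at or below 3038400; inconclusive = same 50% fall but final raw signal above 3038400; inactive = fall in fluorescence gain under 50%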
Efflux pump mplx: inhibitors of Candida efflux pumps in yeast, primary screen, S. cerevisiae, Nile Red, multiplex | S. cerevisiae Candida pump triplex | inhibition, % at 10 µM | AID 485275, 2010 | hit rate 0.44% among 330,000;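 active = plate passing quality check with inhibition over a set limit, or well fluorescence over plate mean plus 4 SD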;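 also: Nile Red retained in pooled yeast measured as flow cytometry median fluorescence; higher means more Nile Red kept so more efflux inhibition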
Yeast cmpd fluor: compound fluorescence in yeast efflux pump counter-screen; shares compounds with Efflux pump mplx; S. cerevisiae AD/pABC3, flow cytometry; fluorescence ratio to DMSO, % at 10 µM; hit rate 4% among 1,700; AID 588517;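 active = fluorescence ratio to DMSO above its plate's cutoff, the plate mean ratio plus 5 SD, cut at about 210% in these data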;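 also: unstained yeast with no Nile Red so the signal is compound autofluorescence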
Mdr1 pump inh: inhibitors of Candida albicans Mdr1 efflux, confirmation, flow cytometry, singleplex, Cherry Pick1 set | inhibition, % at 10 µM | S. cerevisiae AD/CaMDR1, Nile Red efflux | shares compounds with Efflux pump mplx | hit rate 1% among 1,700; in the data active = inhibition above about 26%;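 also: higher means more Nile Red retained so more efflux inhibition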
CaCdr2 efflux inh: inhibitors of Candida albicans Cdr2 efflux pump, confirmation, S. cerevisiae AD/CaCDR2, flow cytometry, cherry pick 1, singleplex; Nile Red retention ratio vs DMSO, % at 10 µM; Nile Red retention; shares compounds with Efflux pump mplx; hit rate 4% among 1,700; in the data active = Nile Red retention ratio vs DMSO above about 190%;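 also: higher ratio means more blocking of Cdr2 efflux of the dye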
Cdr1 pump inh: inhibitors of Candida albicans Cdr1 efflux pump, confirmation, S. cerevisiae AD/CaCDR1, flow cytometry, cherry pick 1, singleplex. AID 588522, 2011. hit rate 1% among 1,700. inhibition, % at 10 µM. shares compounds with Efflux pump mplx. Nile Red efflux;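 active = inhibition above the screen-wide mean plus twice its standard deviation, cut at about 32% in these data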
Large screens that a line does not name were inactive (follow-up assays come after a bar, where shown). Sampled rows, rich in hits. Any-hit rate of the full collection: about 4.5%.

CC(C)c1ccc(S(=O)(=O)N(C)C2(C)CCS(=O)(=O)C2)cc1 (centres undefined)	none
CCN(CC(=O)Nc1ccccc1C(F)(F)F)C(=O)c1oc2ccc(OC)cc2c1C	none
O=C(O)CCN1C(=O)/C(=C/c2ccc(-c3nc4ccccc4s3)o2)SC1=S	Efflux pump mplx 1.9 | Yeast cmpd fluor inactive | Mdr1 pump inh inactive | CaCdr2 efflux inh active | Cdr1 pump inh inactive
COc1ccc(OC)c(NC(=O)NNC(=O)c2cc3occc3[nH]2)c1	Efflux pump mplx 1.2 | Yeast cmpd fluor inactive | Mdr1 pump inh inactive | CaCdr2 efflux inh inactive | Cdr1 pump inh inactive
CCOc1ccc(S(=O)(=O)N(C(=O)c2ccco2)c2cc3sc(=O)oc3c3ccccc23)cc1	Efflux pump mplx 2.0 | Yeast cmpd fluor inactive | Mdr1 pump inh inactive | CaCdr2 efflux inh inactive | Cdr1 pump inh inactive
Cc1ccc(CSc2nnc(CCNC(=O)OC(C)(C)C)o2)cc1	Efflux pump mplx 0.8 | Yeast cmpd fluor inactive | Mdr1 pump inh inactive | CaCdr2 efflux inh inactive | Cdr1 pump inh inactive
O=C(O)c1cccc(CN2C(=O)CSC2=O)c1	Efflux pump mplx 0.9 | Yeast cmpd fluor inactive | Mdr1 pump inh inactive | CaCdr2 efflux inh inactive | Cdr1 pump inh inactive
O=C(NNc1cc(N2CCCC2)nc(N2CCCC2)n1)c1ccc([N+](=O)[O-])cc1	Efflux pump mplx 0.7 | Yeast cmpd fluor inactive | Mdr1 pump inh inactive | CaCdr2 efflux inh inactive | Cdr1 pump inh inactive
CCN(C(=O)CSc1nnc2ccccn12)c1c(N)n(Cc2ccccc2)c(=O)[nH]c1=O	Efflux pump mplx 5.8 | Yeast cmpd fluor inactive | Mdr1 pump inh inactive | CaCdr2 efflux inh inactive | Cdr1 pump inh inactive
Cc1ccc(OCC(=O)NNC(=O)c2ccccc2OCc2c(C)noc2C)cc1	none
CN(CCCC(=O)N1CCN(c2ncccn2)CC1)S(=O)(=O)c1ccc(F)cc1	none (no result: ALR inh, Rce1 inh)
CC(C)[C@H](NS(=O)(=O)c1cccc(C(F)(F)F)c1)C(=O)OCC(=O)NC(=O)NCc1ccco1	none (no result: Rce1 inh)
Cc1cc2ccccc2n2c(SCC(=O)Nc3ccc(S(=O)(=O)N4CCC(C)CC4)cc3)nnc12	Efflux pump mplx 6.8 | Yeast cmpd fluor inactive | Mdr1 pump inh inactive | CaCdr2 efflux inh inactive | Cdr1 pump inh inactive
O=C1Nc2ccccc2C(=O)N2C[C@@H](O)C[C@H]12	none (no result: ALR inh)
COc1ccccc1N1CCN(C(=O)c2oc3cc(C)cc(C)c3c2C)CC1	none
CC(=O)Nc1ccc(C(=O)CN2C(=O)CSC2=O)cc1	HDAC3 inh inconclusive
COc1cc(C(=O)NCC(=O)OCCN2C(=O)c3ccccc3C2=O)cc(OC)c1OC	none (no result: ALR inh)
CC1CC(C)CN(c2ncc3c(n2)CC(c2ccc(Cl)cc2)CC3=O)C1 (centres undefined)	Efflux pump mplx 6.7 | Yeast cmpd fluor inactive | Mdr1 pump inh inactive | CaCdr2 efflux inh inactive | Cdr1 pump inh inactive
Cc1nn(C(C)c2n[nH]c(=S)n2-c2ccc(F)cc2)c(C)c1[N+](=O)[O-] (centres undefined)	none
COc1ccc(C)cc1NC(C)C(=O)NC(=O)NC1CCCCC1 (centres undefined)	none (no result: Rce1 inh)
COc1ccc(N2CCN(CCC(=O)c3ccc4ccccc4c3)CC2)cc1	none
O=C1OCC/C1=C\c1ccccc1	Efflux pump mplx 6.8 (no result: GRK2 inh) | Yeast cmpd fluor inactive | Mdr1 pump inh inactive | CaCdr2 efflux inh inactive | Cdr1 pump inh inactive
COC(=O)c1ccccc1NC(=S)N(Cc1ccc2c(c1)OCO2)Cc1cc2ccc(OC)cc2[nH]c1=O	Efflux pump mplx 6.4 | Yeast cmpd fluor inactive | Mdr1 pump inh inactive | CaCdr2 efflux inh inactive | Cdr1 pump inh inactive
CCC(=O)c1ccc(NC(C)=O)cc1O	none
COCCNC(=S)N1CCc2cc(OC)c(OC)cc2C1COc1ccc(C(C)C)cc1 (centres undefined)	Efflux pump mplx 6.8 (no result: GRK2 inh) | Yeast cmpd fluor inactive | Mdr1 pump inh inactive | CaCdr2 efflux inh inactive | Cdr1 pump inh inactive
CC(C)=C1SC(N2CCN(c3ccc(Cl)cc3)CC2)=NC1=O	none
C=C(C)CSc1nnc(CCCCCNC(=O)OC(C)(C)C)o1	Efflux pump mplx 1.0 | Yeast cmpd fluor inactive | Mdr1 pump inh inactive | CaCdr2 efflux inh inactive | Cdr1 pump inh inactive
CCCc1nnc(-c2cc(OC)c(OC)c(OC)c2)o1	Efflux pump mplx 1.9 | Yeast cmpd fluor inactive | Mdr1 pump inh inactive | CaCdr2 efflux inh inactive | Cdr1 pump inh inactive
CCCCNC(=O)c1ccc(Cn2c(=S)[nH]c3c([nH]c4ccc(OC)cc43)c2=O)cc1	Efflux pump mplx 8.2 | Yeast cmpd fluor inactive | Mdr1 pump inh inactive | CaCdr2 efflux inh inactive | Cdr1 pump inh inactive
COc1cc(/C=C2/C(=O)NN(c3cccc(C)c3)C2=O)cc([N+](=O)[O-])c1O	none (no result: ALR inh)
O=S(=O)(c1cccc2nonc12)N1CCN(c2ccccc2F)CC1	Efflux pump mplx 1.1 | Yeast cmpd fluor inactive | Mdr1 pump inh inactive | CaCdr2 efflux inh inactive | Cdr1 pump inh inactive
COc1cccc(-n2ccnc2SCC(=O)NCc2ccccc2)c1	none
COc1ccc(-c2[nH]c(-c3ccc(C)cc3)nc2SCC(=O)NC2CCCC2)cc1	none
N#Cc1ncc(-c2ccc3c(c2)OCCOCCOCCOCCO3)nc1C#N	Efflux pump mplx 9.6 | Yeast cmpd fluor inactive | Mdr1 pump inh inactive | CaCdr2 efflux inh inactive | Cdr1 pump inh inactive
CNC(=O)COC(=O)/C=C/c1cn(-c2ccccc2)nc1-c1ccc2c(c1)OCCO2	none
